Measurements published in PubChem BioAssay AID1159580 (chemical genetic matrix, 2015).
The whole screen tested about 5,500 compounds, of which about 2,000 (36%) were called active. Another 18% or so got no clear call; they are omitted. Cut-off read from the data, not from the text of the source: active = normalized growth mostly below about 0.91 (no sharp cut-off); inconclusive = no clear call, values can overlap the other calls; inactive = mostly above about 0.92. The list shows a part of the results.

Assay: chemical genetic growth profiling, strain panel (AID 1159580);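 note: tested at 20 µM; growth read once vehicle control cultures reached saturation at 30 °C; 1 = growth at the plate median or of vehicle wells; lower values mean less growth of the strain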
Conditions: S. cerevisiae deletion strains, growth OD

Measured: normalized growth

O=C(OC1Cc2c(O)cc(O)cc2OC1c1cc(O)c(O)c(O)c1-c1c(C2Oc3cc(O)cc(O)c3CC2OC(=O)c2cc(O)c(O)c(O)c2)cc(O)c(O)c1O)c1cc(O)c(O)c(O)c1 (centres undefined)
inactive: locus YAL026C, strain drs2, hits give low values 0.982 | locus YAL030W, strain snc1, hits give low values 0.998 | locus YBL061C, strain skt5, hits give low values 0.982 | locus YBR009C, strain hhf1, hits give low values 0.995 | locus YBR021W, strain FUR4, hits give low values 0.988 | locus YBR023C, strain chs3, hits give low values 0.941 | locus YBR171W, strain sec66, hits give low values 1.01 | locus YBR229C, strain ROT2, hits give low values 1 | locus YBR231C, strain swc5, hits give low values 0.929 | locus YBR279W, strain paf1, hits give low values 0.989 | locus YCL011C, strain gbp2, hits give low values 1.01 | locus YCL016C, strain dcc1, hits give low values 1.01 | locus YCL029C, strain bik1, hits give low values 0.981 | locus YCL061C, strain MRC1, hits give low values 1.01 | locus YCL069W, strain vba3, hits give low values 1.02 | locus YCR088W, strain abp1, hits give low values 1.02 | locus YDL005C, strain med2, hits give low values 1.02 | locus YDL035C, strain GPR1, hits give low values 1.04 | locus YDL040C, strain nat1, hits give low values 1.03 | locus YDL074C, strain BRE1, hits give low values 0.969 | locus YDL101C, strain DUN1, hits give low values 1 | locus YDL185W, strain tfp1, hits give low values 0.988 | locus YDL192W, strain arf1, hits give low values 0.985 | locus YDR001C, strain nth1, hits give low values 1.02 | locus YDR101C, strain arx1, hits give low values 0.998 | locus YDR150W, strain NUM1, hits give low values 1 | locus YDR159W, strain sac3, hits give low values 1.11 | locus YDR162C, strain NBP2, hits give low values 1.02 | locus YDR195W, strain ref2 1.07 | locus YDR297W, strain sur2, hits give low values 0.992 | locus YDR318W, strain mcm21, hits give low values 0.995 | locus YDR334W, strain swr1, hits give low values 0.977 | locus YDR335W, strain msn5, hits give low values 1 | locus YDR388W, hits give low values 0.99 | locus YDR392W, strain spt3, hits give low values 1.02 | locus YDR502C, strain sam2, hits give low values 0.985 | locus YEL003W, strain gim4, hits give low values 0.989 | locus YEL037C, strain rad23, hits give low values 0.993 | locus YEL061C, strain CIN8 (second series), hits give low values 1.01 | locus YEL061C, strain CIN8, hits give low values 1.01 | locus YER016W, strain bim1, hits give low values 1.01 | locus YER110C, hits give low values 0.994 | locus YER111C, strain swi4, hits give low values 0.973 | locus YER155C, strain BEM2 (second series), hits give low values 0.994 | locus YER155C, strain BEM2, hits give low values 0.977 | locus YER167W, strain BCK2, hits give low values 1 | locus YFR010W, strain ubp6, hits give low values 0.934 | locus YGL078C, strain dbp3, hits give low values 0.987 | locus YGL086W, strain mad1, hits give low values 1 | locus YGL167C, strain pmr1, hits give low values 1 | locus YGL173C, strain kem1, hits give low values 0.981 | locus YGL227W, strain vid30, hits give low values 1.05 | locus YGL240W, strain doc1, hits give low values 1.04 | locus YGL248W, strain PDE1, hits give low values 1 | locus YGL253W, strain hxk2, hits give low values 0.994 | locus YGR078C, strain PAC10, hits give low values 0.983 | locus YGR135W, strain pre9, hits give low values 0.989 | locus YGR252W, strain gcn5, hits give low values 1.01 | locus YHR013C, strain ard1, hits give low values 0.852 | locus YHR030C, strain SLT2, hits give low values 0.998 | locus YHR079C, strain IRE1 (second series), hits give low values 0.987 | locus YHR094C, strain hxt1, hits give low values 0.989 | locus YHR129C, strain ARP1, hits give low values 0.983 | locus YHR142W, strain chs7, hits give low values 0.95 | locus YHR200W, strain rpn10, hits give low values 1 | locus YIL066C, strain RNR3, hits give low values 1.03 | locus YIL073C, strain SPO22, hits give low values 1.1 | locus YIL125W, strain kgd1, hits give low values 0.973 | locus YIR030C, strain dcg1, hits give low values 0.995 | locus YJL092W, strain hpr5, hits give low values 1.03 | locus YJL095W, strain BCK1 (second series), hits give low values 0.987 | locus YJL095W, strain BCK1, hits give low values 0.976 | locus YJL115W, strain asf1, hits give low values 1.02 | locus YJL129C, strain trk1, hits give low values 1.04 | locus YJL134W, strain LCB3, hits give low values 1.02 | locus YJL154C, strain vps35, hits give low values 1.01 | locus YJL164C, strain tpk1, hits give low values 0.937 | locus YJL166W, strain qcr8, hits give low values 0.989 | locus YJL168C, strain set2, hits give low values 0.981
active: locus YAL021C, strain ccr4, hits give low values 0.833 | locus YDR069C, strain doa4, hits give low values 0.797 | locus YDR137W, strain rgp1, hits give low values 0.833 | locus YER015W, strain faa2, hits give low values 0.926 | locus YHR027C, strain rpn1, hits give low values 0.849
